Data taken from PubChem BioAssay AID624305 (National Center for Advancing Translational Sciences (NCATS), 2012).
Results filed as inconclusive are left out. Where a call stands in place of a potency, no number is given. Active and inactive are the calls of the source. Calls follow the shape of the dose curve; as a rule, active = well fitted activation curve with a large enough effect; inconclusive = small, poorly fitted or top-dose-only effect; inactive = no such curve, though single readings can be large or run the other way.

Experiment: qHTS assay for re-activators of p53 using a Luc reporter: Hit Validation; also: nearly all actives have a fitted effect of over 75% in size
Procedure, shortened: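 H1299 (p53-null) cells stably carrying p53-A138V and a BP100-luciferase reporter, 1000 cells/well, treated 24 h at 37 deg C. Compounds at several concentrations, 1:5 dilution; nocodazole control; luminescence read after 10 min with detection reagent.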
Potency is read from the fitted curve at half-maximal effect.

Structure (SMILES)	Potency	activation
O=C(/C=C/c1ccco1)Nc1ccc2nn(-c3ccccc3)nc2c1	inactive	–
C#CC(C)(CC)NC(=O)Cn1nnc(-c2ccc(S(C)(=O)=O)cc2)n1 (stereo not drawn)	inactive	–
C=C[C@@H]1c2cc(C)ccc2N(S(=O)(=O)c2ccc(C)cc2)[C@H](c2ccccc2C(F)(F)F)C1(C#N)C#N	inactive	–
CC12CCC(C(=O)N(CSC(=S)N/N=C\c3ccccc3O)C1=O)C2(C)C (stereo not drawn)	inactive	–
CCCCc1ccc(NC(=S)Nc2ccc(Nc3ccc(OC)cc3)cc2)cc1	inactive	–
CCOc1ccc2cc(C#N)c(SCC(=O)OC)nc2c1	2.91 µM (active)	–
Cc1occc1C(=O)NN=C1C2CC3CC(C2)CC1C3	inactive	–
Cc1ccc2c(c1)CCCN2C(=O)Nc1ccc2c(c1)OCO2	inactive	–
Cc1ccc(Nc2nc(N)nc(CSc3nccn3C)n2)cc1	2.31 µM (active)	–
NC(=NCc1ccccc1)c1cccc([N+](=O)[O-])c1	inactive	–
Cc1cccc(NC(=O)/C=C/c2ccc([N+](=O)[O-])s2)c1	inactive	–
Cc1ccc2nc(NC(=O)c3ccc(Cl)s3)sc2c1	0.731 µM (active)	–
Cc1ccc2nc(SCn3nnc4ccccc4c3=O)[nH]c2c1	1.3 µM (active)	–
C(=N\Nc1nc2ccccc2s1)/c1ccc2c(c1)OCO2	2.59 µM (active)	–
CCOc1ccc(NS(=O)(=O)c2ccc(C(=O)NC3CCN(Cc4ccccc4)CC3)cc2)cc1	inactive	–
O=C(NNC(=O)c1cc(-c2ccccc2)nn1-c1ccccc1)c1ccccc1	–	1.05% [at 9.22 µM] (inactive)
COc1ccc(CCC(=O)Nc2ccc(-c3noc(-c4ccc(OC)c(OC)c4)n3)cc2)cc1	inactive	–
COc1ccc(-c2csc(NCc3ccco3)n2)cc1C	18.4 µM (active)	–
CCOc1ccc(-c2nnc(SCC(=O)N3CCNC3=O)o2)cc1	2.06 µM (active)	–
Cc1ccc2cc(CCNC(=O)c3ccco3)c(=O)[nH]c2c1C	2.31 µM (active)	–
O=C(NCc1ccc(-c2nc3ccccc3s2)cc1)c1cc2ccccc2o1	inactive	–
OCc1cc(Br)ccc1OCc1nc2ccccc2s1	2.91 µM (active)	–

Structure (SMILES)	Potency	activation
O=C(O)C1C2C=CC(C2)C1C(=O)Nc1ccccc1Br (stereo not drawn)	inactive	–
Cc1cccc(-n2nc([N+](=O)[O-])c(=NC3CCN(Cc4ccccc4)CC3)n2O)c1	inactive	–
Cc1csc(NC(=O)CSc2nnc(-c3cccs3)n2C)n1	inactive	–
Cc1ccc(/C=N/NC(=O)c2cccs2)s1	5.8 µM (active)	–
CS(=O)(=O)c1ccc2nc(NC(=O)c3ccco3)sc2c1	14.6 µM (active)	–
N#Cc1cccc(N=Cc2c(O)ccc3ccccc23)c1	inactive	–
CCCN1C(=O)SC(CC(=O)Nc2ccccc2C)C1=O (stereo not drawn)	–	12.4% [at 9.22 µM] (inactive)
O=C(NC(=S)Nc1ccccc1Br)C1CCCCC1	20.6 µM (active)	–
CCc1ccc2[nH]c(=O)c(CN(CCN(CC)CC)C(=O)NC3CCCCC3)cc2c1	inactive	–
Cc1cccc(NC(=O)/C=C/c2ccc(Cl)cc2)n1	2.31 µM (active)	–
C=CCSC1=N/C(=C\c2cc(OCC)c(OC(C)=O)c([N+](=O)[O-])c2)C(=O)S1	inactive	–
Nn1cnnc1N/N=C\c1ccc(-c2ccccc2[N+](=O)[O-])o1	inactive	–
O=C(NCCCNC1CCCCC1)c1ccc(/C=N/O)nc1	inactive	–
c1ccc(-c2cn3nc(-c4ccccc4)cnc3n2)cc1	0.92 µM (active)	–
O=C(CNc1ccccc1)N/N=C/c1c[nH]c2ccccc12	inactive	–
Cc1ccc(OC(=O)c2cccc(S(=O)(=O)N3CCCC3)c2)c(-n2nc3ccccc3n2)c1	3.66 µM (active)	–
C/C(Cn1nnc([N+](=O)[O-])n1)=N\NC(=O)c1ccc(C)cc1	inactive	–
Cc1cc(C(c2nnnn2Cc2ccccc2)N2CCOCC2)c(C)n1-c1ccc2c(c1)OCO2 (stereo not drawn)	inactive	–
CC(=O)N/C(=C/c1ccc2c(c1)OCO2)C(=O)Nc1ccccc1	inactive	–
CN(C)CCN(CC1CCCN(Cc2ccccc2F)C1)C(=O)c1ccc(F)cc1 (stereo not drawn)	inactive	–
Oc1cccc2c(NC(=S)Nc3ccc(OC(F)F)cc3)cccc12	inactive	–
O=C(CC1CCCCC1)NCc1ccc(Cl)cc1	11.6 µM (active)	–

Structure (SMILES)	Potency	activation
C=CCNc1nc(-c2cc3ccccc3o2)cs1	0.651 µM (active)	–
COc1cc(CNC2CCCCCCC2)c(Br)cc1OCCO	inactive	–
COc1ccc(CCNC2CCC(c3ccccc3)CC2)cc1 (stereo not drawn)	inactive	–
COc1ccc(-c2coc3cc(O[C@@H]4O[C@H](CO)[C@@H](O)[C@H](O)[C@H]4O)ccc3c2=O)cc1	2.91 µM (active)	–
CCOC(=O)c1ccc2ncc(C(=O)OCC)c(NCc3ccco3)c2c1	inactive	–
COc1ccc(CC(=O)Nc2ccc(C(=O)Nc3ccccc3C(=O)O)cc2)cc1OC	inactive	–
CCOc1cc(S(=O)(=O)NC2CCCCCC2)ccc1F	inactive	–
Cc1cc(C(=O)COC(=O)c2ccc(O)cc2)c(C)n1CC(F)(F)F	20.6 µM (active)	–
Oc1c(CN2CCOCC2)cc(COCc2ccccc2)c2cccnc12	inactive	–
O=C(NC(=S)NC1CCCCC1)c1ccccc1[N+](=O)[O-]	inactive	–
Cn1c(CCN2CCCCC2)nc2cc(NC(=O)Nc3ccccc3)ccc21	inactive	–
Brc1ccc(-c2nc3ccccc3s2)s1	3.26 µM (active)	–
CCN(CC)C(=O)CNC(=S)N(CCCN1CCOCC1)Cc1cccs1	inactive	–
Clc1ccc(Nc2nc(-c3cccs3)cs2)nc1	4.11 µM (active)	–
CN(C)c1ccc(NC(=O)CCCc2ccccc2)cc1	1.46 µM (active)	–
COc1ccc(C(=O)Nc2nnc(C(F)(F)F)s2)cc1	10.3 µM (active)	–
Cc1ccc2c(c1)sc1nc(=O)n(-c3cccc(Cl)c3)c(=O)n12	8.2 µM (active)	–
Cc1ccc(/C=C(\C#N)C(=O)NCC2CCCO2)o1 (stereo not drawn)	inactive	–
C/C(=N/NC(=O)c1ccc2c(c1)OCO2)c1ccc(NC(=O)C(F)(F)F)cc1	9.2 µM (active)	–
CC1(C)Oc2ccc(NC(=O)C3COc4ccccc4O3)cc2O1 (stereo not drawn)	1.3 µM (active)	–
O=C(N/N=C/C1C(c2ccccc2)C1(Cl)Cl)c1cccc(Cl)c1 (stereo not drawn)	inactive	–
COc1ccccc1NC(CC(=O)c1ccccc1)C(=O)OCC(=O)c1ccc(C)cc1 (stereo not drawn)	0.206 µM (active)	–

Structure (SMILES)	Potency	activation
O=C(CCCN1C(=O)/C(=C/c2ccco2)SC1=S)Nc1ccccc1	inactive	–
Cc1ccc(C)c(OCC(O)CN2C(C)CCCC2C)c1 (stereo not drawn)	inactive	–
CCOc1ccc(N/C=C/C(=O)c2ccccc2)c([N+](=O)[O-])c1	0.461 µM (active)	–
Clc1ccc(OCc2nc(-c3ccncc3)no2)c(Cl)c1	8.2 µM (active)	–
c1ccc2oc(C3=NNC(=NC4CC4)SC3)cc2c1	0.366 µM (active)	–
CCCN1CCC(=NNC(=O)CSc2cc(C)c(Br)cc2C)CC1	inactive	–
NS(=O)(=O)c1ccc(CCNCc2cccnc2)cc1	inactive	–
Cc1cccc(NC(=O)Nc2ccc(C)cc2Br)c1	16.4 µM (active)	–
O=C(c1ccco1)n1c(=S)nc2ccccn21	7.31 µM (active)	–
CCN1C(=S)SC(=O)C1=C1C=C(C)N(CCO)C(C)=C1	1.3 µM (active)	–
Cc1sc(NC(=O)c2ccc(Cl)s2)c(C(N)=O)c1C	4.11 µM (active)	–
CC(C)NC(=S)N1CCN(S(C)(=O)=O)CC1	inactive	–
O=C(CC(Nc1ccc(F)cc1)C(=O)OCC(=O)c1cccs1)c1ccccc1 (stereo not drawn)	inactive	–
Cc1cc(C)cc(NC(=O)CSc2nnc(-c3ccccc3C)o2)c1	inactive	–
Cc1cc(NC(=O)c2c(F)c(F)c(F)c(F)c2F)no1	inactive	–
Cc1ccc(NC(=S)NC(=O)c2cccs2)cc1F	9.2 µM (active)	–
NNC(=O)c1cccc(O)c1	inactive	–
O=C(c1cccs1)c1coc2ccc(O)cc12	16.4 µM (active)	–
CCOP(=O)(OCC)C(NC(=O)Nc1ccccc1)C(N)=O (stereo not drawn)	inactive	–
Clc1ccccc1Nc1nc2ccccc2o1	5.17 µM (active)	–
O=C(NCCC1=CCCCC1)c1ccc(F)c(S(=O)(=O)N2CCOCC2)c1	inactive	–
Cc1ccc(S(=O)(=O)CNC(=O)c2ccccc2)cc1	inactive	–

Structure (SMILES)	Potency	activation
CCCCn1c(SCC(=O)N2CCCC2=O)nc2cc(S(N)(=O)=O)ccc21	inactive	–
Cc1ccc(C(=O)c2cc([N+](=O)[O-])ccc2N2CCCCC2)cc1C	inactive	–
CCOc1ccc(N2C(=O)c3ccccc3NC2(C)CC)cc1 (stereo not drawn)	9.2 µM (active)	–
c1ccc(-c2ccc(-c3ccccn3)nn2)nc1	0.082 µM (active)	–
O=C(NCCN1CCOCC1)c1cc(-c2cccs2)on1	23.1 µM (active)	–
c1ccc(-n2ncc3c(N4CCCCC4)ncnc32)cc1	1.16 µM (active)	–
O=C(CCc1nc(-c2ccccc2F)no1)NC1CCCCCC1	inactive	–
Cc1cc(C)cc(NC(=O)c2sc3nc(C)cc(C)c3c2N)c1	11.6 µM (active)	–
CC1(C)CC(=O)CC(=O)/C1=N\Nc1c(Cl)cc(Cl)cc1Cl	inactive	–
CC(C)C(=O)NC(c1cccs1)c1cc([N+](=O)[O-])c2cccnc2c1O (stereo not drawn)	inactive	–
CC(=O)c1ccc(NC(=O)CCc2nnc3ccc(NCc4ccco4)nn23)cc1	11.6 µM (active)	–
CCCCNC(=S)N(Cc1c(C)noc1C)c1ccccc1	inactive	–
COc1cc(N/N=C/c2ccccc2O)ncn1	25.9 µM (active)	–
Cc1ccc(C)c(Oc2cc(NC(=O)CCCn3nc(C)c([N+](=O)[O-])c3C)cc([N+](=O)[O-])c2)c1	inactive	–
O=C(CSc1ccccc1)Nc1ccc(-c2nc3ccccc3[nH]2)cc1	inactive	–
Cc1ccc(CCc2nnc(SCC(=O)Nc3cccc(Cl)c3)n2-c2ccccc2)o1	inactive	–
S=c1[nH]nc(-c2ccco2)n1Cc1ccccc1	inactive	–
Cc1ccc(OCCN2CCOCC2)cc1C	inactive	–
Clc1cccc(Cl)c1CSc1nnc2ccccn12	inactive	–
Cc1cc([N+](=O)[O-])ccc1NC(=O)/C=C/c1cccs1	inactive	–
